A short description of assay [1]: ATG_GLI_CIS: Attagene CIS-FACTORIAL HepG2 Assay for human Zinc Finger Protein GLI1 (AID 2282945). Conditions: HepG2, Attagene cis-factorial reporter mRNA, GLI element; actives raise or lower the signal. In a few lines:
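HepG2 cells transiently transfected with cis-promoter multiplexed reporter units report endogenous transcription factor activity. After 24 h chemical exposure, reporter mRNA was quantified by RT-PCR, 6-FAM labelling, HpaI digestion and capillary electrophoresis, with bidirectional fitting against DMSO.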

In assay [2] the target is Bile acid receptor (Homo sapiens) (UniProt Q96RI1). As to the kind of experiment: ATG_IR1_CIS: Attagene CIS-FACTORIAL HepG2 Assay for human Nuclear Receptor Subfamily 1 Group H Member 4 (NR1H4), IR1 submotif (AID 2282946). Particulars: IR1 reporter transcription, actives raise or lower the signal. Summed up: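 Transient MRTU transfection, HepG2; 24 h dosing; RNA → RT-PCR → 6-FAM primer extension → HpaI digest → capillary electrophoresis fluorescence. Gain/loss of signal fitted relative to DMSO.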
Bile acid receptor (Homo sapiens), sequence (Q96RI1 whole entry, looked up): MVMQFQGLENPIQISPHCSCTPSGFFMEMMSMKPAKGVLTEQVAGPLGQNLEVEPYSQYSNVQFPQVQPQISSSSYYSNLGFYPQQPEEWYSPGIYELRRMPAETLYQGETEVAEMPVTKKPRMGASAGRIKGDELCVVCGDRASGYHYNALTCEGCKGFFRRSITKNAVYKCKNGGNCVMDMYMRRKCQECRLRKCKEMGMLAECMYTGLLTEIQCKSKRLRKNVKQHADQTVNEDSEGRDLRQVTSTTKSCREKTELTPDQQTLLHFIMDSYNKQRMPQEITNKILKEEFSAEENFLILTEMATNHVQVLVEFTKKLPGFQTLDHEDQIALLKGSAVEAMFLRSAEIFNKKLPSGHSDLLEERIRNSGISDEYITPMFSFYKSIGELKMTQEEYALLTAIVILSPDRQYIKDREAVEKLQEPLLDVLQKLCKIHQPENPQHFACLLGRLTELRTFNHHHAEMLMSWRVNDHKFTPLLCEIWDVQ

Assay [3] in a line: ATG_GRE_CIS: Attagene CIS-FACTORIAL HepG2 Assay for human Glucocorticoid Response Elements (GRE) (AID 2282947). Conditions: HepG2 GRE cis-reporter, Attagene multiplex mRNA; actives raise or lower the signal. In a few lines:
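HepG2 cells transiently transfected with multiple cis-promoter reporter units measure endogenous TF activity; 24 h compound exposure. Reporter mRNA quantified by RT-PCR, FAM labelling, HpaI digestion and capillary electrophoresis; bidirectional fit vs DMSO baseline.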

Assay [4] can be described thus: ATG_ISRE_CIS: Attagene CIS-FACTORIAL HepG2 Assay for human Interferon Regulatory Factor 1 (IRF1) binding to an Interferon-Stimulated Response Element (ISRE) (AID 2282948). Conditions: HepG2 ISRE cis-reporter (Attagene), mRNA transcription readout; actives raise or lower the signal. In a few lines:
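Transiently transfected HepG2 cells carrying cis-element reporter units, dosed 24 hours. Reporter mRNA quantified by RT-PCR, fluorescent primer extension, HpaI digestion and capillary electrophoresis. Bidirectional fitting relative to DMSO.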

A short description of assay [5]: ATG_M_32_CIS: Attagene CIS-FACTORIAL HepG2 Assay for M32 Transcription Factor (Internal Marker) (AID 2282949).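 Further: background control marker of the multiplexed CIS panel rather than a real target.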 Conditions: HepG2 Attagene cis-factorial M32 reporter, mRNA; actives raise or lower the signal. In a few lines: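 Internal background marker read-out: RT-PCR/capillary electrophoresis fluorescence of reporter transcripts from transiently transfected HepG2 cells after 24 h chemical exposure. Activity fitted bidirectionally relative to DMSO negative control.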

The nature of assay [6]: ATG_M_06_CIS: Attagene CIS-FACTORIAL HepG2 Assay for M06 Transcription Factor (Internal Marker) (AID 2282950). Conditions: HepG2 Attagene CIS-FACTORIAL M06 internal marker reporter; actives raise or lower the signal. Summed up: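 Fluorescence-labelled RT-PCR products from cis-promoter reporter units, cut with HpaI and resolved by capillary electrophoresis, give the signal. Cells are human HepG2, dosed for 24 h. Serves as background control, fitted relative to DMSO.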

Assay [7] has as its target Hypoxia-inducible factor 1-alpha (Homo sapiens) (UniProt Q16665). The experiment in a line: ATG_HIF1a_CIS: Attagene CIS-FACTORIAL HepG2 Assay for human Hypoxia Inducible Factor 1 (HIF1A) (AID 2282951). Particulars: HepG2 Attagene cis-factorial HIF1a reporter transcription; actives raise or lower the signal. In a few lines:
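Transient MRTU transfection of human HepG2 liver cells, 24 h compound treatment, then total RNA isolation, oligo(dT) reverse transcription, PCR amplification, fluorescent labelling and capillary electrophoresis of reporter fragments. Gain or loss relative to DMSO.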

For assay [8], the target named is Hepatocyte nuclear factor 6 (Homo sapiens) (UniProt Q9UBC0). As to the kind of experiment: ATG_HNF6_CIS: Attagene CIS-FACTORIAL HepG2 Assay for human Hepatocyte Nuclear Factor 6 (HNF6) (AID 2282952). Conditions: HepG2 Attagene cis-factorial HNF6 reporter transcription; actives raise or lower the signal. Summed up: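 HepG2 cells transiently transfected with cis-element-driven multiplexed reporter units measuring endogenous transcription factor activity. After 24 h exposure, reporter mRNA quantified by RT-PCR, FAM-labelled fragments and capillary electrophoresis; bidirectional fitting versus DMSO.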
Hepatocyte nuclear factor 6 (Homo sapiens), sequence (Q9UBC0 whole entry, looked up, the tested form may be a part): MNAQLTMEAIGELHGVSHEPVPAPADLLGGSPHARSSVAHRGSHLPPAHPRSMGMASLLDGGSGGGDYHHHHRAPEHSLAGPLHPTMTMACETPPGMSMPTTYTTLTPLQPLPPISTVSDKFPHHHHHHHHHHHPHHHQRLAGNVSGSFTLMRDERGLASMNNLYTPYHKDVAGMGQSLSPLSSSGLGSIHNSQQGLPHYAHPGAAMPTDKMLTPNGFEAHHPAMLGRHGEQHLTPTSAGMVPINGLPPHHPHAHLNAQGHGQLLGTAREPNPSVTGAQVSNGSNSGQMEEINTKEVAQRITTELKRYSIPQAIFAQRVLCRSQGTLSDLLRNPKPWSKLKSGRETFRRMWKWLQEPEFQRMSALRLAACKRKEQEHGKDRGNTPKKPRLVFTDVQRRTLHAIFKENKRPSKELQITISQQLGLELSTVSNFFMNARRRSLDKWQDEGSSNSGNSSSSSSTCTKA

Assay [9] concerns the target Heat shock factor protein 1 (Homo sapiens) (UniProt Q00613). As to the kind of experiment: ATG_HSE_CIS: Attagene CIS-FACTORIAL HepG2 Assay for human Heat Shock Transcription Factor 1 (HSE) (AID 2282953). Particulars: HepG2 HSE cis-reporter, Attagene RNA transcription; actives raise or lower the signal. Summed up: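 After a 24 h incubation with test chemical, transfected HepG2 cells were harvested for RNA; reporter transcripts were measured by RT-PCR and capillary electrophoresis. Values reflect gain or loss of signal relative to DMSO.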

Assay [10] has as its target Paired box protein Pax-6 (Homo sapiens) (UniProt P26367). The experiment in a line: ATG_Pax6_CIS: Attagene CIS-FACTORIAL HepG2 Assay for human Paired Box 6 (PAX6) (AID 2282956). Conditions: HepG2 CIS-FACTORIAL PAX6 reporter transcription, RNA readout; actives raise or lower the signal. In a few lines: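 HepG2 cells transiently transfected with cis-promoter-driven multiplexed reporter units sensing endogenous transcription factor activity; 24 h chemical exposure. Reporter mRNA quantified by RT-PCR, 6-FAM labelling, HpaI digestion and capillary electrophoresis; bidirectional fit versus DMSO baseline.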

The nature of assay [11]: ATG_PXRE_CIS: Attagene CIS-FACTORIAL HepG2 Assay for human Pregnane X Receptor Element (PXRE) (AID 2282957). Conditions: HepG2 Attagene CIS-FACTORIAL PXRE reporter, mRNA; actives raise or lower the signal. Summed up: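 HepG2 cells transiently transfected with cis-element-driven multiplexed reporter units; after 24 h chemical exposure, reporter mRNA measured by RT-PCR, 6-FAM labelling, HpaI digestion and capillary electrophoresis. Bidirectional fitting relative to DMSO.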

The nature of assay [12]: ATG_PPRE_CIS: Attagene CIS-FACTORIAL HepG2 Assay for human Peroxisome Proliferator-activated Response Element (PPRE) (AID 2282958). Conditions: HepG2 PPRE cis-element reporter, Attagene transcription factor profiling; actives raise or lower the signal. In a few lines: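 HepG2, transient MRTU transfection (cis promoter elements, endogenous TFs). 24 h dosing. RNA → oligo(dT) RT → PCR → 6-FAM primer extension → HpaI digest → CE. Bidirectional fit vs DMSO.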

Assay [13] in a line: ATG_RORE_CIS: Attagene CIS-FACTORIAL HepG2 Assay for human RAR-related Orphan Receptor Element (RORE) (AID 2282959). Conditions: HepG2 Attagene cis-factorial RORE reporter, mRNA; actives raise or lower the signal. Summed up: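 Transient MRTU transfection of human HepG2 liver cells (FuGene 6); 24 h compound exposure; TriZol RNA, oligo(dT) RT, PCR, FAM labeling, HpaI cut, CE fragment analysis. DMSO = negative control/baseline.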

A short description of assay [14]: ATG_Sox_CIS: Attagene CIS-FACTORIAL HepG2 Assay for human SRY-box transcription factor (SOX) (AID 2282960). Particulars: HepG2 Attagene cis-factorial SOX reporter, mRNA; actives raise or lower the signal. In a few lines:
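Endogenous factor activity in human liver HepG2 cells carrying transfected cis-regulated reporter units. RNA taken 24 h post-dose, reverse-transcribed, PCR-amplified and sized by capillary electrophoresis. Gain or loss of signal fitted relative to DMSO.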

Assay [15] has as its target Transcription factor Sp1 (Homo sapiens) (UniProt P08047). The experiment in a line: ATG_Sp1_CIS: Attagene CIS-FACTORIAL HepG2 Assay for human Specificity Protein 1 (Sp1) (AID 2282961). Conditions: HepG2 Sp1 cis-reporter transcription, actives raise or lower the signal. In a few lines:
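Transient MRTU-transfected HepG2, 24 h compound exposure. Total RNA → oligo(dT) RT → PCR of reporter → 6-FAM primer extension → HpaI digest → CE. Endpoint fitted both directions vs DMSO.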

The nature of assay [16]: ATG_SREBP_CIS: Attagene CIS-FACTORIAL HepG2 Assay for human Sterol Regulatory Element Binding (SREBP) (AID 2282962). Conditions: HepG2 Attagene cis-factorial SREBP reporter, mRNA; actives raise or lower the signal. In a few lines: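 HepG2 cells transiently transfected with multiplexed cis-promoter reporter units sensing endogenous transcription factors; reporter mRNA measured 24 h after dosing by RT-PCR, 6-FAM labeling, HpaI digestion and capillary electrophoresis. Bidirectional fit versus DMSO.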

Assay [17] has as its target Signal transducer and activator of transcription 3 (Homo sapiens) (UniProt P40763). As to the kind of experiment: ATG_STAT3_CIS: Attagene CIS-FACTORIAL HepG2 Assay for human Signal Transducer and Activator of Transcription 3 (STAT3) (AID 2282963). Conditions: HepG2, Attagene cis-factorial STAT3 reporter transcription; actives raise or lower the signal. In a few lines:
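HepG2 cells transiently transfected with cis-element-driven multiple reporter transcription units; after 24 h chemical exposure, reporter mRNA measured by RT-PCR, 6-FAM primer-extension labelling, HpaI digestion and capillary electrophoresis. Bidirectional fitting versus DMSO baseline.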

Assay [18] can be described thus: ATG_TA_CIS: Attagene CIS-FACTORIAL HepG2 Assay for human TA Basal Promoter (AID 2282964). Particulars: HepG2 Attagene CIS-factorial TA basal promoter reporter; actives raise or lower the signal. In a few lines: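 Multiplexed mRNA reporter assay, HepG2, 24 h. Reporter cDNA amplified, 6-FAM primer-extended, HpaI-cut, CE-sized; DMSO = negative control and baseline.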

A short description of assay [19]: ATG_PBREM_CIS: Attagene CIS-FACTORIAL HepG2 Assay for human Phenobarbital-responsive Enhancer Module (PBREM) (AID 2282955). Particulars: HepG2 PBREM cis-reporter, Attagene multiplexed transcription; actives raise or lower the signal. Summed up:
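Endogenous transcription factors in human liver HepG2 cells drive a PBREM cis-element reporter, whose transcript level after 24 h treatment is quantified by RT-PCR with capillary electrophoresis; activity fitted in both directions against DMSO.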

Assay [20] can be described thus: ATG_MRE_CIS: Attagene CIS-FACTORIAL HepG2 Assay for human Metal Responsive Element (MRE) (AID 2282954). Particulars: HepG2 MRE cis-reporter transcription, Attagene multiplex; actives raise or lower the signal. In a few lines: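 HepG2 cells transiently transfected with multiple cis-element reporter units measure endogenous MTF1-driven transcription. After 24 h compound exposure, reporter mRNA is quantified by RT-PCR with 6-FAM labelling, HpaI digestion and capillary electrophoresis; bidirectional fits versus DMSO.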

We go through four compounds from PubChem BioAssay (EPA / NIEHS).

Each structure is given as a SMILES string. Calls of active or inactive are those of the source. How the source made its calls: active means hit-call score of the fitted dose curve at least 0.9, where 1 is the maximum; inactive means score below 0.9.

Signal transducer and activator of transcription 3 (Homo sapiens), sequence (P40763 whole entry, looked up): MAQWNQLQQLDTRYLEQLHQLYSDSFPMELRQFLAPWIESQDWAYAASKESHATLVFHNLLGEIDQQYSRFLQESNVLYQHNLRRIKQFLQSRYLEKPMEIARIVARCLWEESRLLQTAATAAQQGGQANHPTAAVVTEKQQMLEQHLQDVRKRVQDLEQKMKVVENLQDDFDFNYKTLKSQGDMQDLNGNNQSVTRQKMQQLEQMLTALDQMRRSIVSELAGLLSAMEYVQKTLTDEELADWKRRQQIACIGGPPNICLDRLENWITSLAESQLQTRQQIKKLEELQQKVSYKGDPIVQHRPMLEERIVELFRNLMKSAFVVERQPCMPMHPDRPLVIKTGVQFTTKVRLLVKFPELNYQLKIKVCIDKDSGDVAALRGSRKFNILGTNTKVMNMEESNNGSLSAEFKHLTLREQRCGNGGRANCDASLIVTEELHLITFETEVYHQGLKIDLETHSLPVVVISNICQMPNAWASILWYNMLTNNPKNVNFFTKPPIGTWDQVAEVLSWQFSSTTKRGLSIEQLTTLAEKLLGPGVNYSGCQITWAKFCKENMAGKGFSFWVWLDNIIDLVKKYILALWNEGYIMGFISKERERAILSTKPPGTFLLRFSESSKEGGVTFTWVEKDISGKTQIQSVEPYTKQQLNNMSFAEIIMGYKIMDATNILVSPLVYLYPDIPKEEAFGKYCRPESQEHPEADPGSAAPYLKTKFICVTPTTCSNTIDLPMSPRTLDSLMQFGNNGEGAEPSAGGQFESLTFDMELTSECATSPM
Transcription factor Sp1 (Homo sapiens), sequence (P08047 whole entry, looked up): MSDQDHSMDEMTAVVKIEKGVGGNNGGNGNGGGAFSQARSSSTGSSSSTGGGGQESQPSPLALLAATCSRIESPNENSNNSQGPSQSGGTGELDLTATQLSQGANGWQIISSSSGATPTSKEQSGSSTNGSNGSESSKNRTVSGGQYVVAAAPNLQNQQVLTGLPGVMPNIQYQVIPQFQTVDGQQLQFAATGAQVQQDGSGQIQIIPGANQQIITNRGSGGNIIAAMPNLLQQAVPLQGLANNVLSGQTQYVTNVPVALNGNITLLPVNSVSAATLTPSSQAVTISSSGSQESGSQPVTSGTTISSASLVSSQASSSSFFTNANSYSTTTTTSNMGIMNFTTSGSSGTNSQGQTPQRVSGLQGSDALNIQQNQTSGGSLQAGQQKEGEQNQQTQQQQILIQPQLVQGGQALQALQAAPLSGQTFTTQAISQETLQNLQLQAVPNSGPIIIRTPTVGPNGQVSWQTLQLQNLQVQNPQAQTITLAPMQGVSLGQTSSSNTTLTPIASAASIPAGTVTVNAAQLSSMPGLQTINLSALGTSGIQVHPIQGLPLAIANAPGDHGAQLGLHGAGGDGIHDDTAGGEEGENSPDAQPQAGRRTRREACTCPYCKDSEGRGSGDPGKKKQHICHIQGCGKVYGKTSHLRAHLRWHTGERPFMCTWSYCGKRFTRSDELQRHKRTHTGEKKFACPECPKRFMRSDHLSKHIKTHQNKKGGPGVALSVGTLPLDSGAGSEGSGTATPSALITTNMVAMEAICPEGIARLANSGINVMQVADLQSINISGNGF
Paired box protein Pax-6 (Homo sapiens), sequence (P26367 whole entry, looked up): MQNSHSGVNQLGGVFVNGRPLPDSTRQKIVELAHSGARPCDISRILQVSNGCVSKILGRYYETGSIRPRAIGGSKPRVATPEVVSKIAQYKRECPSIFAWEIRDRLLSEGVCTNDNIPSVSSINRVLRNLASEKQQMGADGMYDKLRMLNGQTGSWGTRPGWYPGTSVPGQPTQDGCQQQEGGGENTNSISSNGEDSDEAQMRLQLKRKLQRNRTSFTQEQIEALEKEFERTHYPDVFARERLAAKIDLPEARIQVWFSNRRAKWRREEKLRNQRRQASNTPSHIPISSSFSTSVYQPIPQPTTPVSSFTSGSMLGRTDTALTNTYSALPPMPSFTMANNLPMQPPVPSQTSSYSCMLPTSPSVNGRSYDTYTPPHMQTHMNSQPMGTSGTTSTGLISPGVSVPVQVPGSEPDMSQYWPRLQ
Heat shock factor protein 1 (Homo sapiens), sequence (Q00613 whole entry, looked up): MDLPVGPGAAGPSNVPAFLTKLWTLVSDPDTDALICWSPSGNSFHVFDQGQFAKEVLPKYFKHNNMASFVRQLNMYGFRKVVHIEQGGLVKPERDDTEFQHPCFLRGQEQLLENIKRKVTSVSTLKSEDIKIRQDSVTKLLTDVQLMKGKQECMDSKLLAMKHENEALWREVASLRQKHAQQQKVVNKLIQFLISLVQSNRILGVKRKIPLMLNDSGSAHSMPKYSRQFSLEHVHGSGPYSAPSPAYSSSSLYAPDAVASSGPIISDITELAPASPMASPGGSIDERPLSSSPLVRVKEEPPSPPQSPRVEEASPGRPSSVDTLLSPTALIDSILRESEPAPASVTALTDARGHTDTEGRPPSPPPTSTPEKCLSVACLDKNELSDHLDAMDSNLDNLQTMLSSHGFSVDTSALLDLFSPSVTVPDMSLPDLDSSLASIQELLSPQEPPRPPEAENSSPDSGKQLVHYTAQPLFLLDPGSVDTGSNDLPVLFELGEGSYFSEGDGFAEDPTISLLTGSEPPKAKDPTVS
Hypoxia-inducible factor 1-alpha (Homo sapiens), sequence (Q16665 whole entry, looked up, the tested form may be a part): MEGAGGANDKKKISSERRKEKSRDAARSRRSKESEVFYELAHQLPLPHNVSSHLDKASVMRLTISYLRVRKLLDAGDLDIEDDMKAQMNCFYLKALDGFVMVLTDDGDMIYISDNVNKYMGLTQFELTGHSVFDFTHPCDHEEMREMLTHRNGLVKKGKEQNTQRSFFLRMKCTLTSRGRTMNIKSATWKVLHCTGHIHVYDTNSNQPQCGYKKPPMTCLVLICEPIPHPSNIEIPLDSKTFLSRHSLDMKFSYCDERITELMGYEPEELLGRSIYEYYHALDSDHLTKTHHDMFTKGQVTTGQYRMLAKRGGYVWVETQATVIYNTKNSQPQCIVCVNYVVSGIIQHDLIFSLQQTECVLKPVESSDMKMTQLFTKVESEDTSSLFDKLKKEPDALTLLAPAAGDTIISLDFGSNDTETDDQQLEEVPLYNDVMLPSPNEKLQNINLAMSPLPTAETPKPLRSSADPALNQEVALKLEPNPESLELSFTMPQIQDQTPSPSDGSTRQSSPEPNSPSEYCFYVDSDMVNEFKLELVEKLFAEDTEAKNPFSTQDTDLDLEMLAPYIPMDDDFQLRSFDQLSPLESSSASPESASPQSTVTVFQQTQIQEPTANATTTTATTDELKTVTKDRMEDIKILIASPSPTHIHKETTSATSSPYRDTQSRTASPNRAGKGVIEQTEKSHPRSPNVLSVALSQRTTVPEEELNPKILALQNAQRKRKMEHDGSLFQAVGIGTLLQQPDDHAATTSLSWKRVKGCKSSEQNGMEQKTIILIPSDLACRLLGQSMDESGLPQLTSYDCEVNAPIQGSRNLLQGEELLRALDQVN

Regarding `Cc1cc(C)n(CO)n1`, the outcome in assay [1], in assay [2], in assay [3], in assay [4], in assay [5] and in assay [6] was inactive. For the same compound, the call in [7], in assay [8], in assay [9], in [10], in [11] and in assay [12] was inactive. For the same compound, the compound was called inactive in [13], in [14], in [15], in [16], in assay [17] and in [18].

Take `CCc1occc(=O)c1O`: the outcome in assay [1], in assay [2], in assay [3], in assay [4], in [5] and in [6] was inactive. For the same compound, the compound was classed as inactive in assay [7], in assay [8], in assay [9], in assay [19], in assay [10] and in assay [12]. Also, the compound was called inactive in [13], in assay [14], in assay [15], in assay [16] and in assay [17].

Consider `CC(C)=CCl`, for which the compound was called inactive in assay [1], in [2], in assay [3], in [4], in assay [5] and in [6]. Moreover, the result in [7], in [8], in assay [9], in [20], in assay [19] and in assay [10] was inactive. The result in assay [14], in assay [15], in assay [16], in assay [17] and in assay [18] was inactive.

Consider `CC(C)=NNC(N)=S`, for which the compound was classed as inactive in [1], in assay [2], in assay [3], in assay [4], in assay [5] and in assay [6]. Further, the outcome in assay [8], in assay [9], in assay [10], in assay [11], in [12] and in assay [13] was inactive. Besides, the compound was called inactive in assay [14], in assay [15], in assay [16] and in [17]. The AC50 in assay [7] was 9.14 µM (active).

The term AC50 denotes the midpoint of the concentration-response curve, whichever way the signal moves.
